# Measurements reported in PubChem BioAssay (Tox21).
# Unmarked numbers belong to inactive results. Results filed as inconclusive are left out. Entries that show only a call come without a potency. Calls of active or inactive are those of the source. Unless noted, the call rests on the fitted dose curve.
# Experiments:
# [1] = Nuclear factor erythroid 2-related factor 2/antioxidant responsive element (Nrf2/ARE) small molecule agonists: qHTS cell viability counter screen in human keratinocytes (AID 1919968; active means well fitted curve in the direction sought with a large enough effect in the repeat runs; an effect the other way counts as inactive or inconclusive; further: nearly all actives have a fitted effect of over 55% in size; further: potency means the concentration at half of the fitted maximal effect)
# Method in brief: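 CellTiter-Fluor fluorescence, read 1 h after reagent, gave viability in the same wells as the ARE-luciferase assay. KeratinoSens cells (1,500/well) had 23 h compound exposure at 37 C/5% CO2 following 5 h plating.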
# [2] = Nuclear factor erythroid 2-related factor 2/antioxidant responsive element (Nrf2/ARE) small molecule agonists: luciferase reporter gene qHTS assay in human keratinocytes (AID 1919969); further: nearly all actives have a fitted effect of over 35% in size
# [3] = biological target: Gonadotropin-releasing hormone receptor (Homo sapiens) (UniProt P30968); test: Human gonadotropin-releasing hormone receptor (GnRHR) small molecule agonists, calcium flux assay in GnRHR-HEK293 cells (AID 1920063); further: nearly all actives have a fitted effect of over 35% in size
# Sequence of Gonadotropin-releasing hormone receptor (Homo sapiens) (P30968 whole entry, looked up): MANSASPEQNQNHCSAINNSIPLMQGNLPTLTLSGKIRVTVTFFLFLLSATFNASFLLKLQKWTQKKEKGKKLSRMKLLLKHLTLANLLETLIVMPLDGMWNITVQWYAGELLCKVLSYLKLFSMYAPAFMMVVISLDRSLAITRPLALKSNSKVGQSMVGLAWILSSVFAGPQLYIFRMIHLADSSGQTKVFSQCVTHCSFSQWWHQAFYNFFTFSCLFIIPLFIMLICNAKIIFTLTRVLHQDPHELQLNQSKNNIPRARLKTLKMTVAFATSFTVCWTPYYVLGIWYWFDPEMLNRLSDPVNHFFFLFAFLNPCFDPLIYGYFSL
# Method in brief: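 Agonist mode: compounds at 15 concentrations, in triplicate, went onto calcium dye-loaded GnRHR-HEK293 cells. Intracellular calcium was then followed as 480/540 nm fluorescence at 1 s intervals over 3 min.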
# [4] = biological target: KiSS-1 receptor (Homo sapiens) (UniProt Q969F8); test: Human kisspeptin (KISS1R) small molecule agonists, calcium flux assay in KISS1R-HEK293 cells (AID 1920064; active means well fitted curve in the direction sought with a large enough effect in the repeat runs; an effect the other way counts as inactive or inconclusive)
# Sequence of KiSS-1 receptor (Homo sapiens) (Q969F8 whole entry, looked up): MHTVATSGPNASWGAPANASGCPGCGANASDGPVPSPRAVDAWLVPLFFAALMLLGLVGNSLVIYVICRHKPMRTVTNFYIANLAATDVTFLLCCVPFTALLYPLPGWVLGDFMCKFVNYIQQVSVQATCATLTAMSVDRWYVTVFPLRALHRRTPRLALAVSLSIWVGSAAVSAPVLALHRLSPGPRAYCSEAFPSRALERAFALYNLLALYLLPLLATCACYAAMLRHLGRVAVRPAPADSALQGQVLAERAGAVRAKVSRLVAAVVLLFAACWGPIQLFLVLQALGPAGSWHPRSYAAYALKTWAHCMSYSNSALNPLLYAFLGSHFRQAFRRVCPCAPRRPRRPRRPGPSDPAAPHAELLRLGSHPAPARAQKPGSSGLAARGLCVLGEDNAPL
# Method in brief: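 Agonist mode: intracellular calcium rise tracked at 1 s intervals over 3 min (480/540 nm) immediately after compound addition to dye-loaded KISS1R-HEK293 stable cells. Each compound tested at 15 concentrations in triplicate.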
# [5] = G protein-coupled receptor (GPCR) small molecule agonists, calcium flux assay: HEK293 wild type cell line counter screen (AID 1920065)
# Method in brief: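 Calcium flux counter screen: compound added in agonist mode at 15 concentrations in triplicate to dye-loaded parental HEK293 cells. Fluorescence (480/540) read kinetically for 3 min; ATP served as positive control.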
# [6] = p53 small molecule agonists, cell-based qHTS assay with human liver microsomes (AID 1963577);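 further: p53 response element beta-lactamase reporter cells with liver microsomes plus NADPH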
# Method in brief: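 HLM-supplemented p53RE-bla reporter assay: 16 h compound exposure at 37 C, microsomes and NADPH each 0.5 mg/mL final, read by fluorescence intensity.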
# [7] = p53 small molecule agonists, cell-based qHTS assay with rat liver microsomes (AID 1963578)
# Method in brief: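 Quantitative HTS of the Tox21 10K library: p53RE-bla cells, rat liver microsomes plus NADPH at 0.5 mg/mL final each, 16 h at 37 C, beta-lactamase fluorescence detection.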
# [8] = p53 small molecule agonists, cell-based qHTS assay with human liver microsomes: qHTS cell viability counter screen (AID 1963579); further: nearly all actives have a fitted effect of over 45% in size; further: potency means the concentration at half of the fitted maximal effect
# Method in brief: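 Viability of p53RE-bla cells is measured as CellTiter-Glo luminescence following a 16 h, 37 C incubation with compound, liver microsomes from human donors and NADPH.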
# [9] = p53 small molecule agonists, cell-based qHTS assay with rat liver microsomes: qHTS cell viability counter screen (AID 1963580); further: nearly all actives have a fitted effect of over 45% in size; further: potency means the concentration at half of the fitted maximal effect
# Method in brief: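 Rat liver microsome (0.5 mg/mL final) and NADPH (0.5 mg/mL final) co-incubation with compounds for 16 h at 37 C on HCT-116 p53RE-bla cells; cytotoxicity taken from intracellular ATP luminescence.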
# [10] = cAMP Responsive Elements (CRE) small molecule antagonists, cell-based qHTS assay (AID 1963591; active means well fitted inhibition curve with a large enough effect in the signal ratio in the repeat runs, not every such curve was filed as active; the % refers to the signal ratio)
# Method in brief: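 Antagonist mode: compounds are added alongside the adenylyl cyclase activator NKH477 (0.25 uM final) to CRE-bla HEK293T cells for 3 h. LiveBLAzer FRET substrate, 2 h at room temperature, reports bla expression.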
# [11] = biological target: Beta-2 adrenergic receptor (Homo sapiens) (UniProt P07550); test: Adrenergic beta2 receptor (ADRB2) small molecule antagonists, cell-based qHTS assay (AID 1963592); further: series mostly up to about 92 µM; nearly all actives have a fitted effect of over 50% in size
# Sequence of Beta-2 adrenergic receptor (Homo sapiens) (P07550 whole entry, looked up): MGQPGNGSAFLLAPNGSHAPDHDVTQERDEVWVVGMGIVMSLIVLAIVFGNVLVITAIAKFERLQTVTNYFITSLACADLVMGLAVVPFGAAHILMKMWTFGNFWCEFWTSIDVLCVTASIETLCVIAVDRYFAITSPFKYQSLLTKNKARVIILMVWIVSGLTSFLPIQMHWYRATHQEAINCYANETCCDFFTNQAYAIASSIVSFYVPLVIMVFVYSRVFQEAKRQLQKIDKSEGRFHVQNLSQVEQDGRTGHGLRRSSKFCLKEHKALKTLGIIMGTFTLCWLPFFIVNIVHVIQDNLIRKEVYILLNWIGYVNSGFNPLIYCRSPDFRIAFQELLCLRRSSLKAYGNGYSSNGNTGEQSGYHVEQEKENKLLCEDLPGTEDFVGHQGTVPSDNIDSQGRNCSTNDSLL
# Method in brief: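 Assay format: CHO-ADRB2 cells, 18-20hr seeding at 37C/5% CO2, then compound plus 1nM isoproterenol agonist mix for 0.5hr RT. Homogeneous time-resolved fluorescence cAMP detection after 1hr, expressed as 665/615 nm ratio.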
# [12] = biological target: D(2) dopamine receptor (Homo sapiens) (UniProt P14416); test: Dopamine D2 receptor (DRD2) small molecule agonists, cell-based qHTS assay (AID 1963594); further: nearly all actives have a fitted effect of over 35% in size
# Sequence of D(2) dopamine receptor (Homo sapiens) (P14416 whole entry, looked up): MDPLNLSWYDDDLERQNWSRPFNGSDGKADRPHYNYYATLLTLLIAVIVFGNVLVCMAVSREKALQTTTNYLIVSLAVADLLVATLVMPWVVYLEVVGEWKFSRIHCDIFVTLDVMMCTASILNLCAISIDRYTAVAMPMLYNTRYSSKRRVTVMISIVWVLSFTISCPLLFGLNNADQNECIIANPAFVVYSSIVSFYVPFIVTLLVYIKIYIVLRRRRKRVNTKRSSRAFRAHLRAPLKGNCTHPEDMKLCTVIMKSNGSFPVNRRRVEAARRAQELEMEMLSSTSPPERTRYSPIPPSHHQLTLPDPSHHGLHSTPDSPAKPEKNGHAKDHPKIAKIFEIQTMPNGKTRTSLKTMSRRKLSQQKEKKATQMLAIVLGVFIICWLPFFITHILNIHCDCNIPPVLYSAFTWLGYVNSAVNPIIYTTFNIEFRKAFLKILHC
# Method in brief: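 cAMP accumulation in DRD2-HEK293 cells measured by HTRF after 1 h detection; compounds added 10 min before NKH477 (200nM […]) forskolin-analogue stimulation, 30 min at room temperature, with Ro20-1724 present at 0.1 mM final.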
# [13] = biological target: 5-hydroxytryptamine receptor 2A (Homo sapiens) (UniProt P28223); test: 5-hydroxytryptamine receptor 2A (HTR2A) small molecule agonists, cell-based qHTS assay (AID 1963587); further: nearly all actives have a fitted effect of over 30% in size; further: potency means the concentration at half of the fitted maximal effect
# Sequence of 5-hydroxytryptamine receptor 2A (Homo sapiens) (P28223 whole entry, looked up): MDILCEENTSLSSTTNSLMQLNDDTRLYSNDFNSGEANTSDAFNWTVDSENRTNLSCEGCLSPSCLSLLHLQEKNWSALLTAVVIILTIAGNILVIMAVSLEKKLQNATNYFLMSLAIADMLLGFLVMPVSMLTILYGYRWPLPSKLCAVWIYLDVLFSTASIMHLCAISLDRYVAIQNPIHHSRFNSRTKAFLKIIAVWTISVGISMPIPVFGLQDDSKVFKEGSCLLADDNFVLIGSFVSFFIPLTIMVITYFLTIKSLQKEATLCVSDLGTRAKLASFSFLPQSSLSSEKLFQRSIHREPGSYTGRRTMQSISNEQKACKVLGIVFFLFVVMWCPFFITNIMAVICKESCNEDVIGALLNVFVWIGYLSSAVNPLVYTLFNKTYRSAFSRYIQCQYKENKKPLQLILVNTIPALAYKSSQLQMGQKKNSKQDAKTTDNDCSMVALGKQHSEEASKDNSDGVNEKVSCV
# Method in brief: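 Kinetic calcium-flux fluorescence (2 min, 1 sec intervals) after compound addition in agonist mode. HTR2A-CHO cells were cultured 18 h, then dye-loaded 1 h at 37 C.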
# [14] = biological target: Muscarinic acetylcholine receptor M1 (Homo sapiens) (UniProt P11229); test: Cholinergic receptor muscarinic 1 (CHRM1) small molecule antagonists, cell-based qHTS assay (AID 1963588); further: nearly all actives have a fitted effect of over 40% in size
# Sequence of Muscarinic acetylcholine receptor M1 (Homo sapiens) (P11229 whole entry, looked up): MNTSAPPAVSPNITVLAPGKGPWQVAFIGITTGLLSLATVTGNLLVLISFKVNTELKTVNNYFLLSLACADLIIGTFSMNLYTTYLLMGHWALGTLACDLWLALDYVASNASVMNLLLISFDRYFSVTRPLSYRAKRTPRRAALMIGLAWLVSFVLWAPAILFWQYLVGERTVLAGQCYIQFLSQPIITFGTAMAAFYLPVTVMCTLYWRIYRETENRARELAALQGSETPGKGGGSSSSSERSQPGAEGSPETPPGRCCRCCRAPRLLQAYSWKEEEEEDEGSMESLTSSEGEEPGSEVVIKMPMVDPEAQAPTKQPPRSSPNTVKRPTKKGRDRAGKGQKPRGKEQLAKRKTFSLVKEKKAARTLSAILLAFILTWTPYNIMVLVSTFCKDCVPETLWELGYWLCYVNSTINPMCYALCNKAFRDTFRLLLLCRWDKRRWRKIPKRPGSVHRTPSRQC
# Method in brief: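 Compounds were tested at 15 concentrations in three independent runs. Dye-loaded CHRM1-CHO cells were exposed 5 min at room temperature before stimulation by acetylcholine added at 50nM. Intracellular calcium was read kinetically on FDSS for 3 min.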
# [15] = biological target: Muscarinic acetylcholine receptor M1 (Homo sapiens) (UniProt P11229); test: Cholinergic receptor muscarinic 1 (CHRM1) small molecule agonists, cell-based qHTS assay (AID 1963589); further: nearly all actives have a fitted effect of over 35% in size
# Method in brief: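 Agonist-mode calcium-flux screen: compounds at 15 concentrations, three independent runs, were pin-transferred onto dye-loaded human CHRM1-CHO cells. Fluorescence was then recorded kinetically every second over minutes.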
# [16] = cAMP Responsive Elements (CRE) small molecule agonists, cell-based qHTS assay (AID 1963590)
# Method in brief: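 Agonist mode: compound added to CRE-bla HEK 293T cells (2,000/well, 18 h after plating) for 3 h at 37 C/5% CO2. Reporter activity detected via FRET beta-lactamase substrate, 2 h room-temperature loading.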
# [17] = biological target: D(2) dopamine receptor (Homo sapiens) (UniProt P14416); test: Dopamine D2 receptor (DRD2) small molecule antagonists, cell-based qHTS assay (AID 1963595; active means well fitted inhibition curve with a large enough effect in the signal ratio in the repeat runs, with a control signal flat; the % refers to the signal ratio; further: potency means the concentration at half of the fitted maximal effect)
# Method in brief: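 HTRF cAMP read-out at 665 and 620 nm emission (340 nm excitation). Antagonist mode: compounds were tested against 12 nM quinpirole in DRD2-HEK293 cells, with 200 nM NKH477 raising cAMP and 0.1 mM Ro20-1724 blocking its breakdown.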
# [18] = p53 small molecule agonists, cell-based qHTS assay: qHTS cell viability counter screen (AID 1963581); further: nearly all actives have a fitted effect of over 45% in size
# Method in brief: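 Counter screen read by CellTiter-Glo luminescence (ATP content, 30 min at room temperature), run in the same wells as the beta-lactamase reporter read. HCT-116 p53RE-bla cells saw compounds for 16 h at 37 C.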
# [19] = p53 small molecule agonists, cell-based qHTS assay (AID 1963582; active means well fitted activation curve with a large enough effect in the signal ratio in the repeat runs, not every such curve was filed as active; the % refers to the signal ratio)
# Method in brief: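 Read-out is beta-lactamase FRET fluorescence after 2 h at room temperature with LiveBLAzer B/G substrate. p53 response element-bla cells were treated 16 h at 37 C with compounds in DMSO, added 5 h after seeding.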
# [20] = biological target: 5-hydroxytryptamine receptor 2A (Homo sapiens) (UniProt P28223); test: 5-hydroxytryptamine receptor 2A (HTR2A) small molecule antagonists, cell-based qHTS assay (AID 1963586); further: nearly all actives have a fitted effect of over 45% in size
# Method in brief: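 CHO cells stably expressing human HTR2A were plated for 18 h at 37 C, then loaded with calcium dye for 1 h. Compounds were preincubated 5 min at room temperature before DOI (4 nM solution) was added. Kinetic fluorescence was read for 3 min.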
structure (smiles),measurement,setting,value
COc1ccc2c(c1OC)C(=O)O[C@@H]2[C@H]1c2c(cc3c(c2OC)OCO3)CCN1C,Potency,[1],inactive
same,Potency,[2],inactive
same,Potency,[3],inactive
same,outcome,[4],inactive
same,outcome,[5],inactive
same,Potency,[6],inactive
same,Potency,[7],inactive
same,Potency,[8],inactive
same,Potency,[9],inactive
same,Potency,[10],inactive
same,Potency,[11],inactive
same,Potency,[12],inactive
CC(COc1ccccc1)NC(C)C(O)c1ccc(O)cc1 (centres undefined),Potency,[1],inactive
same,Potency,[2],inactive
same,Potency,[3],inactive
same,outcome,[4],inactive
same,outcome,[5],inactive
same,Potency,[6],inactive
same,Potency,[7],inactive
same,Potency,[8],inactive
same,Potency,[9],inactive
same,Potency,[13],inactive
same,Potency,[14],inactive
same,Potency,[15],inactive
same,Potency,[16],inactive
same,Potency,[10],inactive
same,Potency,[11],inactive
same,Potency,[17],23.7 µM (active)
O=C(O)c1c(Cl)cccc1Cl,Potency,[1],inactive
same,Potency,[2],inactive
same,Potency,[3],inactive
same,outcome,[4],inactive
same,outcome,[5],inactive
same,Potency,[6],inactive
same,Potency,[7],inactive
same,Potency,[8],inactive
same,Potency,[18],inactive
same,Potency,[19],inactive
same,Potency,[20],inactive
same,Potency,[13],inactive
same,Potency,[14],inactive
same,Potency,[15],inactive
same,Potency,[16],inactive
same,Potency,[10],inactive
same,Potency,[11],inactive
same,Potency,[12],inactive
O=S(O)(O)=S,"activity change, negative = cytotoxicity",[1],-0.897% [at 8.39 µM]
same,"activity, positive = activation",[2],-3.55% [at 8.39 µM]
same,activity change,[3],"4.24% [at 5.22 µM, hits give high values]"
same,activation,[4],-0.115% [at 6.97 µM]
same,activation,[5],0.868% [at 5.23 µM]
same,activation,[6],0.289% [at 5.99 µM]
same,activation,[7],-2.47% [at 5.99 µM]
same,"activity change, negative = cytotoxicity",[8],-5.1% [at 5.99 µM]
same,"activity change, negative = cytotoxicity",[18],-0.464% [at 5.99 µM]
same,activation,[19],-3.63% [at 5.99 µM]
same,"activity, negative = inhibition",[20],5.27% [at 5.62 µM]
same,activation,[13],7.09% [at 7.02 µM]
same,"activity, negative = inhibition",[14],0.0869% [at 5.58 µM]
same,activation,[15],-0.0505% [at 6.97 µM]
same,activation,[16],-0.269% [at 8.39 µM]
same,"activity change, negative = inhibition",[10],-0.372% [at 8.39 µM]
same,"activity change, negative = inhibition",[11],6.54% [at 8.39 µM]
same,activation,[12],-2.24% [at 8.39 µM]
same,"activity change, negative = inhibition",[17],-2.62% [at 8.38 µM]
CN1C(=O)OC(C)(C)C1=O,Potency,[1],inactive
same,Potency,[2],inactive
same,Potency,[3],inactive
same,outcome,[4],inactive
same,outcome,[5],inactive
same,Potency,[6],inactive
same,Potency,[7],inactive
same,Potency,[8],inactive
same,Potency,[9],inactive
same,Potency,[11],inactive
same,Potency,[12],inactive
same,Potency,[17],inactive
CCCCCCCC[P+](CCCCCCCC)(CCCCCCCC)CCCCCCCC,Potency,[1],4.83 µM (active)
same,Potency,[2],inactive
same,Potency,[3],inactive
same,outcome,[4],inactive
same,outcome,[5],inactive
same,Potency,[6],inactive
same,Potency,[7],inactive
same,Potency,[8],8.09 µM (active)
same,Potency,[9],20.3 µM (active)
same,Potency,[13],24.4 µM (active)
same,Potency,[14],inactive
same,Potency,[15],inactive
same,Potency,[11],inactive
same,Potency,[12],inactive
same,Potency,[17],13.6 µM (active)
CN1CN(C)CN(C)C1,Potency,[1],inactive
same,Potency,[2],inactive
same,Potency,[3],inactive
same,outcome,[4],inactive
same,outcome,[5],inactive
same,Potency,[6],inactive
same,Potency,[7],inactive
same,Potency,[8],inactive
same,Potency,[9],inactive
same,Potency,[20],inactive
same,Potency,[13],inactive
same,Potency,[15],inactive
same,Potency,[16],inactive
same,Potency,[10],inactive
same,Potency,[11],inactive
same,Potency,[12],inactive
same,Potency,[17],inactive
